In the library only some 11% were active in any assay of this set; here they are far more common.
VACV Venus inh: vaccinia inhibition (Venus reporter). Vaccinia virus Venus reporter expression, fluorescence. Potency, µM (titrated, usually from 36.5 µM), without a hit: at the top dose activity change, negative = inhibition, actives largely listed as inhibitors. 0.46% of 330,000 active. AID 720580; calls by dose curve; tested in A549 cells; also: % is scaled to controls: 0 for no effect and ±100 for the full control effect; nearly all actives have a fitted effect of over 30% in size
NS1 inh: inhibitors of influenza NS1 protein function | Potency, µM (doses to about 46.1 µM), for inactives: top-dose activity, positive = more growth | 0.4% of 270,000 active; calls by dose curve; also: actives are rising curves; nearly all actives have a fitted effect of over 50% in size
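Read-out: OD600 growth recovery of NS1-expressing budding yeast. Cells grown overnight at 30C in -URA glucose medium, washed, resuspended and diluted 1:100 in 2% galactose assay medium, pH 6.0. Same strain lacking NS1 served as positive control.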
Pf growth 96h: P. falciparum growth inhibition at 96 hours; P. falciparum luciferase reporter growth, 96 h; AID 504834; 6.9% of 320,000 active; Potency, µM (top dose mostly 28.7 µM), for the others: top-dose activity change, negative = inhibition, usual class: inhibitors; also: % is scaled to controls: 0 for no effect and ±100 for the full control effect
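Delayed-death screen, second-generation endpoint: infected erythrocytes, 2% hematocrit, 0.05% parasitemia final; 96 hours at 37 C, 5% CO2; luciferase detection reagent; luminescence decrease equals reduced growth.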
HCV inhibitor: blocks hepatitis C virus | Huh7.5.1 HCVcc-Cre infection, luciferase reporter, 44 h | Potency, µM (series often up to 41.8 µM), for inactives: at the highest dose activity change, negative = inhibition, hits mostly inhibitors | 3.4% of 340,000 active; also: % is scaled to controls: 0 for no effect and ±100 for the full control effect
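Compounds are dispensed onto cells plated 4 h earlier at 1,000 per well, with HCVcc-Cre virus (about 0.5 moi) added next. Following 44 h of culture, luminescent signal is measured for 15 sec after 15 min with substrate at room temperature.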
VACV mCherry inh: inhibitors of vaccinia virus infection (mCherry reporter signal) | Vaccinia virus mCherry reporter infection, fluorescence | Potency, µM (highest dose often 36.5 µM), for inactives: at the top dose activity change, negative = inhibition, most hits filed as inhibitors | 0.63% of 310,000 active; calls by dose curve; tested in A549 cells; also: % is scaled to controls: 0 for no effect and ±100 for the full control effect; nearly all actives have a fitted effect of over 35% in size
Pf growth 48h: P. falciparum growth inhibition at 48 hours (one generation); P. falciparum luciferase growth in erythrocytes, 48 h; Potency, µM (titrated, usually from 28.7 µM), inactives show top-dose activity change, negative = inhibition, most hits filed as inhibitors; 5.9% of 310,000 active; also: % is scaled to controls: 0 for no effect and ±100 for the full control effect
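First compound was added to culture medium, then infected red cells at 0.1% parasitemia and 2% hematocrit (final). After incubation at 37 C under 5% CO2, luciferase detection reagent was dispensed and light output recorded.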
The depositor's hits bear a star; i = inactive; ? = inconclusive; . = no result given; [ ] = another dose, or the depositor's remark. Unless noted, calls follow the shape of the dose curve; as a rule, active = well fitted inhibition curve with a large enough effect; inconclusive = small, poorly fitted or top-dose-only effect, or another doubt; inactive = no such curve, though single readings can be large or run the other way. Potency is read from the fitted curve at half-maximal effect.

SMILES | VACV Venus inh | NS1 inh | Pf growth 96h | HCV inhibitor | VACV mCherry inh | Pf growth 48h
O=C(c1ccc(OC2CCN(C/C=C/c3ccccc3)CC2)cc1)N1CCCCC1 | -21% | 12% | 1% | 3% | -10% | ?
COc1cc(-c2ccc3oc(-c4ccsc4)cc3c2)cc(OC)c1OC | 14µM* | . | . | -12% | ? | .
CCC1(c2ccccc2)C(=O)NCNC1=O | -12% | 0% | -9% | 2%[8.37 µM] | -1% | 5%
COc1ccccc1C(=O)Nc1ccc(C)cc1C(=O)c1ccccc1 | -12% | -5% | -27% | 4% | -24% | 10%
CC1CCCCN1C(=O)c1cc2nc(-c3ccccc3)cc(-c3ccccc3)n2n1 (configuration not stated) | ? | -14% | ? | 11µM* | ? | 8.3µM*
COc1ccccc1OCC(=O)OCC(=O)Nc1ncc(Cl)cc1Cl | 1% | -8% | 53% | 1% | . | 7%
CC1CCCCC1NC(=O)c1cccc(S(=O)(=O)N2CCN(Cc3ccccc3)CC2)c1 (configuration not stated) | -24% | . | 15µM* | ? | ? | 17µM*
CC(=O)Nc1ccc2c(c1)OCCOCCOc1cc(NC(C)=O)ccc1OCCO2 | -7% | 4% | ? | -23% | ? | ?
Cc1ccc(OCCn2ccc(=O)[nH]c2=O)cc1C | . | 1% | ? | 8% | . | 1%
Cc1cccc(C)c1NC(=O)CCCSc1nnc(-c2ccc(F)cc2)n1-c1ccccc1 | ? | -7% | 12µM* | ? | -24% | -14%
Cc1ccc(C)c(CN2CCC(CNC(=O)Nc3ccc(Br)cc3F)CC2)c1 | ? | 0% | -13% | ? | ? | 13µM*
CCCN1CCCc2cc(CN)ccc21 | -24% | -2% | 43% | ? | -24% | 1.7µM*
COc1cc(O)c(C(CC(=O)N2CCCC2)c2ccc(N(C)C)cc2)c(OC)c1 (configuration not stated) | -12% | -17% | -24% | 11% | -27% | ?
COc1cc(CCCN2C(N)=NC[C@@H]2Cc2ccc(O)cc2)cc(OC)c1OC | -6% | -1% | 2.3µM* | 6% | -9% | ?
COc1ccc(-c2nn(-c3ccccc3)cc2/C=N/NC(N)=S)cc1OC | ? | ? | 15µM* | 11µM* | ? | 12µM*
CC(=O)C1C(N2CC2)CC2C3CCC4=CC(=O)CCC4(C)C3CCC21C (configuration not stated) | ? | . | . | 0.56µM* | -17% | .
COc1ccc(-n2nc3c(N4CCC(C(=O)NCCc5ccco5)CC4)nnc(C)c3c2C)cc1 | -19%[7.34 µM] | 11% | 1% | ? | -24%[7.34 µM] | ?
CCOc1ccc(-c2nc(CNC(=O)Nc3ccccc3)c(C)o2)cc1 | -12% | . | . | . | -10% | .
CCc1cccc(C)c1NS(=O)(=O)c1ccc2c(c1)NC(=O)C(C)C(=O)N2 (configuration not stated) | -4% | . | . | . | -6% | .
O=C1CC(c2ccco2)CC(O)=C1C=Nc1cc(Cl)ccc1Cl (configuration not stated) | -2% | 5% | 31% | 12% | i | 1%
COc1cc(NC(=O)CSc2nc(=O)n(CCCN3CCOCC3)c3c2CCC3)cc(OC)c1 | -15% | . | ? | -16% | -10% | ?
CCCCN(Cc1ccccc1)S(=O)(=O)c1ccc2c(c1)n(C)c(=O)c(=O)n2C | . | 8% | 6% | -6% | . | 51%
CCC(=O)NC(c1ccc(OC)cc1)c1cc(Cl)c2cccnc2c1O (configuration not stated) | ? | -1% | 288% | 2.5µM* | ? | 4%
Cc1ccc(CNC(=O)C2CCCN(S(=O)(=O)c3c(C)noc3/C=C/N(C)C)C2)cc1 (configuration not stated) | . | 22% | ? | -5% | . | 13µM*
OCCCNC(=S)Nc1ccc(Oc2ccccc2)cc1 | -5% | -2% | 25% | 0% | -7% | -16%
O=c1c2ccccc2c(-c2ccc(O)cc2)nn1-c1cccc(C(F)(F)F)c1 | 11µM* | -25% | ? | ? | ? | 9.3µM*
Cc1ccc(N/C(N)=N/c2nc(C)cc(N3CCCCC3)n2)c(C)c1 | ? | . | ? | 2.8µM* | ? | 0%
COCCNc1nc(C)cc(-c2cc(-c3ccc(Cl)cc3)on2)n1 | -18% | -2% | 26% | -12% | i | 46%
CCc1cccc(C)c1NC(=O)COC(=O)c1cc([N+](=O)[O-])ccc1N1CCOCC1 | 3% | . | 36% | 10µM* | -16% | ?

Assay outcomes: PubChem, National Center for Advancing Translational Sciences (NCATS)
